Where “and” joins values, the source holds several entries; their conditions need not be identical. Identical values can stand only once. Some compounds were tested as several samples or in several runs, with calls that do not always agree. Calls of active or inactive are those of the source. How the source made its calls: active means hit-call score of the fitted dose curve at least 0.9, where 1 is the maximum; inactive means score below 0.9.
Experiment: ATG_CMV_CIS: Attagene CIS-FACTORIAL HepG2 Assay for human CMV (Internal Marker) (AID 2282928);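 further: endpoint acts as a background internal control marker rather than a target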
Details: HepG2 CMV promoter reporter, transcription factor profiling; actives raise or lower the signal
Experimental: ATG_CIS is a cell-based, multiplexed-readout assay that uses HepG2, a human liver cell line, with measurements taken at 24 hours after chemical dosing in a 24-well plate.ATG_CMV_CIS is one of 52 assay component(s) measured or calculated from the ATG_CIS assay. It is designed to make measurements of mRNA induction, a form of inducible reporter, as detected with fluorescence intensity signals by Reverse transcription polymerase chain reaction (RT-PCR) and Capillary electrophoresis technology.Data from the assay component ATG_CMV_CIS was analyzed into 1 assay endpoint. This assay endpoint, ATG_CMV_CIS, was analyzed with bidirectional fitting relative to DMSO as the negative control and baseline of activity. Using a type of inducible reporter, measures of mRNA for gain or loss-of-signal activity can be used to understand the background control at the transcription factor-level as they relate to the gene . Furthermore, this assay endpoint can be referred to as a secondary readout, because this assay has produced multiple assay endpoints where this one serves a background control function. To generalize the intended target to other relatable targets, this assay endpoint is annotated to the background measurement intended target family, where the subfamily is internal marker.
Human liver HepG2 cells are transiently transfected with multiple reporter transcription units (MRTUs) in 6-well plates using FuGene 6 reagent (Roche; 3 ml FuGene/1 mg DNA). The MRTU constructs are regulated by a cis-regulating element (promoter). […] A major difference between the CIS and TRANS system is that in CIS activities of endogenous TFs are measured, whereas the TRANS assay evaluates changes in activities of exogenous, chimeric NR-Gal4 proteins. […] At the end of 24 hour incubation, total RNA was isolated using TriZol reagent (Invitrogen). The isolated RNA is then reverse-transcribed using oligo(dT) primer and Mo-MLV reverse transcriptase (Invitrogen) with DNAse I (Ambion) treatment for 30 min. The one-tenth of the produced cDNA was amplified by PCR using Taq DNA polymerase (Invitrogen) and two reporter sequence-specific primers. The PCR products were fluorescently labeled by primer extension with 6-arboxyfluorescein (6-FAM) 5'-labeled reporter sequence-specific primer (2 min at 95 C, 20 s at 68 C and 10 min at 72 C) and these products were digested with 5U of HpaI (New England Biolabs) for 2h at 37 C. The fragments were purified using Qiaquick PCR columns (Qiagen), analyzed on an ABI 3130xL genetic analyzer (Applied Biosystems) with peak positions identified by using a set of X-rhodamine (ROX)-labeled MapMarker1000 molecular weight standards (BioVentures). The raw capillary electrophoresis data was processed using Attagraph software (Attagene).

| SMILES | outcome | AC50 |
| --- | --- | --- |
| O=C1OC2(c3ccc(O)cc3Oc3cc(O)ccc32)c2ccccc21 | inactive | – |
| CCC=C(C)C=O | inactive | – |
| CCCCC/C=C\C=C\C(=O)OCC | – | 123 µM (active) |
| OC[C@@H](O)[C@H](O)[C@@H](O)[C@@H](O)CO | inactive | – |
| ClCCOCCOCCCl | inactive | – |
| COc1ccc(C(C)=O)cc1 | inactive | – |
| CCCCCCOc1ccc(O)cc1 | – | 33.4 µM (active) |
| Nc1ccn([C@H]2CC[C@@H](CO)O2)c(=O)n1 | inactive | – |
| CC(=O)CC(C)(C)C1CCCCC1 | inactive | – |
| CC(CO)c1ccccc1 (stereo not given) | inactive | – |
| CC1=CC(O)CC(C)(C)C1 (stereo not given) | inactive | – |
| CCCCCCCCOC(C)=O | inactive | – |
| OCCCO | inactive | – |
| CCCCCCC(C)O (stereo not given) | inactive | – |
| CCCOC(=O)CC | inactive | – |
| O=C1CCCCCCCCCCCC(=O)OCCO1 | inactive | – |
| C1=COCCC1 | inactive | – |
| CCO[Si](CC)(OCC)OCC | inactive | – |
| CCCCCC#CC(=O)OC | inactive | – |
| CC/C(=C(\c1ccccc1)c1ccc(OCCN(C)C)cc1)c1ccccc1 | inactive | – |

| SMILES | outcome | AC50 |
| --- | --- | --- |
| Cc1cc(O)c2c(c1)C(=O)c1cc(O)cc(O)c1C2=O | inactive | – |
| COc1ccc(N)c(C)c1 | inactive | – |
| COc1cc(OC)c2ccc(=O)oc2c1 | inactive | – |
| O=S(=O)(O)c1cc(S(=O)(=O)O)c2c(N=Nc3ccccc3)c(O)ccc2c1 | inactive | – |
| CC1=CCC(=C(C)C)CC1 | inactive | – |
| CCCCCCC(O)CCOC(C)=O (stereo not given) | inactive | – |
| C=C1CC[C@H]2O[C@]2(C)CC[C@@H]2[C@@H]1CC2(C)C | – | 191 µM (active) |
| N=C1N=C(N)c2ccccc21 | inactive | – |
| C#C[C@]1(O)CC[C@H]2[C@@H]3CCc4cc(O)ccc4[C@H]3CC[C@@]21C | inactive | 26.4 µM (active) and 26 µM (active) and 26.2 µM (active) |
| CCCCCCCCCCCCN1CCOCC1 | – | 44.8 µM (active) |
| CC(=O)OC(C)(C)C1CC=C(C)CC1 (stereo not given) | inactive | – |
| CN(C)CCC=C1c2ccccc2CCc2ccccc21 | inactive | – |
| CCCCCCCOC(C)=O | inactive | – |
| CCOc1ccc(NC(C)=O)cc1 | inactive | – |
| CCCCCCCC1CCCC1=O (stereo not given) | inactive | – |
| CCC(C)COC(=O)CC(C)C (stereo not given) | inactive | – |
| O=S1(=O)CC(Cl)(Cl)C(Cl)(Cl)C1 | – | 2.22 µM (active) |
| CC1(C)CC(=O)CC(C)(C)N1 | inactive | – |
| CC(=O)N(C)C | inactive | – |

Reference: PubChem BioAssay (EPA / NIEHS)
